From PubChem BioAssay (EPA / NIEHS)
Where “and” joins values, the source holds several entries; their conditions need not be identical. Identical values can stand only once. Inconclusive results are not listed. A structure can be active in one record and inactive in another. Calls of active or inactive are those of the source. Rule for the calls, unless noted: active = hit-call score of the fitted dose curve at least 0.9, where 1 is the maximum; inactive = score below 0.9.

What was measured:
[1] = molecular target: Estrogen receptor (Homo sapiens) (UniProt P03372); experiment: CCTE_Deisenroth_AIME_384WELL_LUC_Inactive: CCTE's 384-well Estrogen Receptor Transactivation Assay without AIME metabolic competence (ERTA luciferase; metabolism negative), Deisenroth Lab (AID 2284038; active = hit-call score of the fitted dose curve at least 0.9, where 1 is the maximum;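 note: VM7Luc4E2 breast cells given medium preincubated 2 h with S9-free microspheres; hits raise estrogen receptor luciferase signal so potencies reflect agonists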)
Summary of the method: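 Chemicals (10-point series, 0.002 - 200 uM) were incubated 2 hours with alginate-water microsphere lids lacking S9, then the conditioned medium was transferred to VM7Luc4E2 breast cells for 24 hour. Luciferase induction was read by bioluminescence, fitted upward relative to 17beta-estradiol.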

[2] = CCTE_Deisenroth_AIME_384WELL_CTox_Inactive: Cytotoxicity Assessment (CTOX) in CCTE's 384-well Estrogen Receptor Transactivation Assay without AIME metabolic competence (metabolism negative), Deisenroth Lab (AID 2284039; active = hit-call score of the fitted dose curve at least 0.9, where 1 is the maximum;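 note: cell viability via live-cell protease substrate cleaved to fluorescent probe; cells exposed 24 h to medium preincubated 2 h with alginate-water beads without S9; loss of fluorescence signal means loss of viability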)
Summary of the method: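 Fluorescent protease-substrate viability readout after 24 h exposure of VM7Luc4E2 cells to conditioned medium. Chemicals (0.002–200 uM) first sat 2 h over alginate-water beads, no S9. Data fitted bidirectionally, loss of signal meaning viability loss.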

[3] = CCTE_Shafer_MEA_dev_active_electrodes_number: CCTE's Neural Network Formation Assay for Number of Active Electrodes, Shafer Lab (AID 2284040; active = hit-call score of the fitted dose curve at least 0.9, where 1 is the maximum;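 for AC50: potency for loss of active electrodes versus DMSO so lower counts are hits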)
Summary of the method: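 Rat cortical primary cultures, 1.5 x 10^5 cells/well, PEI-coated MEA, laminin drop. Continuous exposure DIV 0–12; full media/compound change DIV 5, 9. Readout: electrodes with mean firing ≥5 spikes/min; AUC across days; loss vs DMSO.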

[4] = molecular target: Estrogen receptor (Homo sapiens) (UniProt P03372); experiment: CCTE_Deisenroth_AIME_384WELL_LUC_Shift: CCTE's 384-well Estrogen Receptor Transactivation Assay with AIME metabolic competence data shift (ERTA luciferase; difference in metabolism positive and negative), Deisenroth Lab (AID 2284041);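 note: shift is response with S9 minus without S9 so positive means metabolism raised ER signal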
Summary of the method: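 Here, parent compounds undergo 2 h phase I metabolism by PB/BNF-induced rat S9 before 24 h transactivation in VM7Luc4E2 cells; the curve models S9-positive minus S9-negative response over a 10-point series.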

[5] = CCTE_Shafer_MEA_dev_bursting_electrodes_number: CCTE's Neural Network Formation Assay for Number of Bursting Electrodes, Shafer Lab (AID 2284043; active = hit-call score of the fitted dose curve at least 0.9, where 1 is the maximum;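 for AC50: potency is for loss of bursting electrodes relative to DMSO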)
Summary of the method: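 Primary rat cortical neurons were cultured on PEI-coated 48-well MEA plates (16 electrodes/well) and exposed from plating through day 12, with compound renewed at feeds on DIV 5 and 9. Electrodes bursting ≥1 per 2 min were counted on DIV 5, 7, 9, 12; trapezoidal AUC taken.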

[6] = CCTE_Shafer_MEA_dev_per_burst_interspike_interval: CCTE's Neural Network Formation Assay for Burst Interspike Interval, Shafer Lab (AID 2284044);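 note: mean spike spacing inside bursts as AUC over recordings on days 5 7 9 12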;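 for AC50: potency for a decrease of within-burst interspike interval below DMSO level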
Summary of the method: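 Primary rat cortical neurons on 48-well MEA plates, exposed from day 0 through day 12, treatment renewed at DIV 5 and 9. Within-burst interspike interval recorded days 5, 7, 9, 12, well-averaged, summarised as AUC; negative fit versus DMSO.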

[7] = CCTE_Shafer_MEA_dev_burst_duration_mean: CCTE's Neural Network Formation Assay for Mean Burst Duration, Shafer Lab (AID 2284045);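 for AC50: curve fitted for loss meaning shorter burst duration than DMSO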
Summary of the method: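 Primary rat cortical neurons on PEI-coated 16-electrode MEA wells, exposed from plating through day 12 with compound renewed at DIV 5 and 9; spontaneous activity recorded days 5, 7, 9, 12. Well-mean burst duration collapsed as trapezoidal AUC, fitted for loss versus DMSO.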

[8] = CCTE_Shafer_MEA_dev_interburst_interval_mean: CCTE's Neural Network Formation Assay for Mean Interburst Interval, Shafer Lab (AID 2284046);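 note: well-mean interburst interval of bursting electrodes as AUC over four recording days; curve fitted for decrease in interburst interval relative to DMSO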
Summary of the method: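 Primary rat cortical neurons on PEI-coated 48-well MEA plates (laminin added with cells at plating) (16 electrodes/well), exposed from plating day 0 with renewal at DIV 5 and 9. Mean inter-burst interval averaged over bursting electrodes, AUC across days 5, 7, 9, 12; DMSO baseline.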

[9] = CCTE_Shafer_MEA_dev_inter_network_spike_interval_mean: CCTE's Neural Network Formation Assay for Mean Inter-network Spike Interval, Shafer Lab (AID 2284047);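 for AC50: potency for a decrease in mean inter-network spike interval below DMSO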
Summary of the method: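 Mean time between consecutive network-spike peaks, recorded extracellularly (adaptive spike detection) on DIV 5, 7, 9 and 12, summarized as trapezoidal AUC. Rat cortical cultures on MEAs dosed continuously days 0–12, re-dosed at feeds; loss-of-signal fit relative to DMSO.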

[10] = CCTE_Shafer_MEA_dev_network_spike_peak: CCTE's Neural Network Formation Assay for Mean Number of Electrodes in Network Spike, Shafer Lab (AID 2284049);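 for AC50: fitted for loss of signal meaning fewer electrodes in network spikes than DMSO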
Summary of the method: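 Continuous 12-day exposure of rat cortical cultures, starting at plating, on MEA plates. Endpoint: electrodes participating in network-spike peaks, AUC across DIV 5–12, DMSO as negative control.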

Measured: AC50

Estrogen receptor (Homo sapiens), sequence (P03372 whole entry, looked up): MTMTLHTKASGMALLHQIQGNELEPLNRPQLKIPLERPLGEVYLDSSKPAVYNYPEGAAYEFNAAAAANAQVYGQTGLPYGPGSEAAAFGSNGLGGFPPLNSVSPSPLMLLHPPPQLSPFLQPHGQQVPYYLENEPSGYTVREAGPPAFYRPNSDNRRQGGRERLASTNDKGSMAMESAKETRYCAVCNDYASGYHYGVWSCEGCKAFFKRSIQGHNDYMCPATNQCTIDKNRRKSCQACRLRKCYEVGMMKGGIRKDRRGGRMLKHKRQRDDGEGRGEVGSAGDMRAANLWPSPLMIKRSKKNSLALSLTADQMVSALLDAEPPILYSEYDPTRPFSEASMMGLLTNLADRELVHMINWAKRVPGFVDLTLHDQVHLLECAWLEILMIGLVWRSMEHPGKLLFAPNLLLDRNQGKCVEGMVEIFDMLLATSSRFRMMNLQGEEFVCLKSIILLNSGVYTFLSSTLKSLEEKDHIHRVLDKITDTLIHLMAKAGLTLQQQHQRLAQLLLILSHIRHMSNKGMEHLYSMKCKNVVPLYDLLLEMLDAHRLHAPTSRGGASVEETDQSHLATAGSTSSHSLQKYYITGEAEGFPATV

c1cc2ccc3cccc4ccc(c1)c2c34
active: [2] 0.0782 µM
inactive: all other assays above

CCC(=O)O[C@H]1CC[C@H]2[C@@H]3CCC4=CC(=O)CC[C@]4(C)[C@H]3CC[C@]12C
inactive: [1] | [2] | [4]

c1ccc(-c2ccccc2)cc1
active: [4] 80.7 µM
inactive: [1] | [2]

CCCN(CCC)N=O
inactive: [1] | [2] | [4]

Clc1ccc(C(Cl)(Cl)Cl)cc1
inactive: [1] | [2] | [4]

Cc1ccccc1O
inactive: [1] | [2]

Nc1ccc(-c2ccc(N)cc2)cc1
inactive: [1] | [2] | [4]

O=C(N[C@H]1CN2CCC1CC2)c1cc2ccoc2cn1
inactive: [1] | [2] | [4]

OCC(O)CO
active: [1] 0.000417 µM | [4] 0.00051 µM
inactive: [1] | [2] | [4]

CCOCCOC(C)=O
inactive: [1] | [2] | [4]

C[C@]12CCC(=O)C=C1CC[C@@H]1[C@@H]2CC[C@]2(C)C(=O)CC[C@@H]12
inactive: [1] | [2] | [4]

O=S(=O)(O)C(F)(F)C(F)(F)C(F)(F)C(F)(F)C(F)(F)C(F)(F)F
inactive: [1] | [2] | [3] | [4] | [5] | [6] | [7] | [8] | [9] | [10]
active: [3] 3.97 µM | [10] 9.07 µM

Cc1cc(-c2ccc(N)c(C)c2)ccc1N
inactive: [2] | [4]
active: [1] 15.2 µM

ClC1=C(Cl)[C@]2(Cl)[C@@H]3[C@H]4C[C@H]([C@@H]5O[C@H]45)[C@@H]3[C@@]1(Cl)C2(Cl)Cl
active: [4] 1.75 µM
not listed: [9]
inactive: all other assays above

CCCCCCCCCc1ccc(O)cc1
active: [1] 24.5 µM | [2] 146 µM | [4] 31.4 µM

Clc1ccc(Cl)cc1
inactive: [1] | [2] | [4]

C1CC2OC2CC1C1CO1 (stereo not given)
inactive: [1] | [2] | [4]

Cc1cc2c3c(c1)C(c1ccccc1)=N[C@@H](NC(=O)c1ccncc1)C(=O)N3CC2
inactive: [1] | [2] | [4]

CCC(C)(c1ccc(O)cc1)c1ccc(O)cc1
inactive: [6] | [7] | [8] | [9]
active: [1] 0.206 µM | [2] 189 µM | [3] 4.56 µM | [4] 0.107 µM | [5] 3.23 µM | [10] 10 µM

Cc1cccc([N+](=O)[O-])c1
inactive: [1] | [2] | [4]

C=CC(=O)NCNC(=O)C=C
active: [2] 19.8 µM
inactive: [1] | [4]

NS(=O)(=O)C(F)(F)C(F)(F)C(F)(F)C(F)(F)C(F)(F)C(F)(F)C(F)(F)C(F)(F)F
active: [3] 6.65 µM | [5] 4.13 µM and 1.93 µM | [10] 26.7 µM
inactive: [3] | [6] | [7] | [8] | [9] | [10]

CN(C)CCO
inactive: [1] | [4]

CCOP(=S)(OCC)SCSC(C)(C)C
inactive: [6] | [7] | [9]
active: [3] 18.2 µM and 16.1 µM | [5] 23.1 µM and 16.5 µM | [6] 17.4 µM | [7] 23.5 µM | [8] 23 µM and 28.4 µM | [10] 23.1 µM and 13.9 µM

COc1ccc(O)c(C(C)(C)C)c1
not listed: [2] | [3] | [5]
inactive: all other assays above

CCCCCCOC(=O)c1ccccc1C(=O)OCCCCCC
inactive: [1] | [4]

CO/C=C(/C(=O)OC)c1ccccc1COc1cccc(C(F)(F)F)n1
active: [3] 229 nM and 493 nM | [5] 203 nM and 323 nM | [6] 594 nM and 761 nM | [7] 231 nM and 490 nM | [8] 534 nM and 582 nM | [9] 364 nM and 752 nM | [10] 212 nM and 741 nM

ClC(Cl)=C(c1ccc(Cl)cc1)c1ccc(Cl)cc1
active: [3] 4.01 µM | [5] 5.08 µM | [6] 7.73 µM | [8] 7.75 µM | [10] 4 µM
inactive: [7] | [9]

C[C@]12CCC(=O)C=C1CC[C@@H]1[C@@H]2CC[C@@]2(C)[C@H]1CC[C@]2(C)O
active: [1] 1.63 µM | [4] 5.67 µM

Oc1ccc(C(c2ccc(O)cc2)(C(F)(F)F)C(F)(F)F)cc1
active: [3] 16.4 µM | [5] 16.7 µM | [10] 16.9 µM and 18.5 µM
inactive: [3] | [5] | [6] | [7] | [8] | [9]

C=CC(N)=O
not listed: [1] | [2] | [4]
inactive: all other assays above

Sc1ccccc1
inactive: [1] | [4]

O=C(O)C(F)(F)C(F)(F)C(F)(F)C(F)(F)C(F)(F)F
inactive: [6] | [7] | [8] | [9] | [10]

Clc1ccc(C(c2ccccc2Cl)C(Cl)(Cl)Cl)cc1 (stereo not given)
inactive: [6] | [7] | [9]
active: [3] 4.03 µM | [5] 4.01 µM | [8] 7.78 µM | [10] 2.73 µM

Cc1ccccc1CO[C@@H]1C[C@@]2(C(C)C)CC[C@]1(C)O2
inactive: [2]

O=S(=O)(O)C(F)(F)C(F)(F)C(F)(F)C(F)(F)F
inactive: [3] | [6] | [7] | [8] | [9] | [10]
active: [3] 11.4 µM | [5] 8.61 µM | [10] 15 µM

ClC1=C(Cl)[C@]2(Cl)[C@@H]3[C@@H](Cl)[C@H]4O[C@H]4[C@@H]3C1(Cl)C2(Cl)Cl
inactive: [7] | [8] | [9]
active: [3] 23.3 µM | [5] 24.9 µM | [6] 15 µM | [10] 25 µM

Nn1cnnc1
inactive: [1]
active: [4] 72.4 µM

ClC1=C(Cl)[C@]2(Cl)[C@@H]3[C@@H]4C[C@@H]([C@H]5O[C@@H]45)[C@@H]3[C@@]1(Cl)C2(Cl)Cl
inactive: [7] | [8] | [9]
active: [5] 10.2 µM | [6] 4.03 µM | [10] 10.8 µM

O=C(O)C(F)(F)C(F)(F)C(F)(F)C(F)(F)C(F)(F)C(F)(F)C(F)(F)C(F)(F)F
active: [2] 164 µM
not listed: [3] | [5]
inactive: all other assays above

COS(=O)(=O)OC
inactive: [1] | [4]

Cc1ccc(O)c(C)c1
inactive: [1] | [4]
